The text below walks through data of PubChem BioAssay (Tox21).

The structures appear in SMILES notation. Results filed as inconclusive are left out. Activity calls are given as the source filed them. Unless noted, calls come from the whole dose curve; as a rule, active = well fitted curve in the direction sought with a large enough effect in the repeat runs; inconclusive = weak or mixed curves; inactive = no such curve, though single readings can be large; an effect the other way counts as inactive or inconclusive.

Experiment [1] is described as follows: qHTS assay to identify small molecule antagonists of the glucocorticoid receptor (GR) signaling pathway - cell viability counter screen (AID 720693). Note: nearly all actives have a fitted effect of over 55% in size. A general note: In qHTS, concentration-response curves come from the screen itself.
The nature of experiment [2]: qHTS assay for identifying genotoxic compounds that show differential cytotoxicity against isogenic chicken DT40 cell lines with known DNA damage response pathways - wild type cell line (AID 743012). Note: nearly all actives have a fitted effect of over 60% in size. Note: potency is the fitted concentration of half-maximal effect. An outline of the steps:
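Luminescent ATP viability signal (CellTiter-Glo, 30 min RT) recorded after wild type DT40 cells were incubated with compounds for 40 h at 37 C/5% CO2.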

Experiment [3] can be described thus: qHTS assay for identifying genotoxic compounds that show differential cytotoxicity against isogenic chicken DT40 cell lines with known DNA damage response pathways - Rev3 mutant cell line (AID 743014). Note: nearly all actives have a fitted effect of over 55% in size. Note: potency is the fitted concentration of half-maximal effect.
The nature of experiment [4]: qHTS assay to identify small molecule antagonists of the androgen receptor (AR) signaling pathway - cell viability counter screen (AID 743033; note: nearly all actives have a fitted effect of over 45% in size).
Experiment [5] is described as follows: qHTS assay to identify small molecule antagonists of the androgen receptor (AR) signaling pathway using the MDA cell line - cell viability counter screen (AID 743041; note: nearly all actives have a fitted effect of over 45% in size). Put shortly: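 Compound exposure lasted 16 h at 37C in MDA-kb2 AR-luc cells stimulated with R1881. Protease-based CellTiter-Fluor reagent was applied for the final 30 min and fluorescence measured.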

Experiment [6] is described as follows: qHTS assay to identify small molecule antagonists of the thyroid receptor (TR) signaling pathway - cell viability counter screen (AID 743064). Note: nearly all actives have a fitted effect of over 50% in size. Put shortly:
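In-well cytotoxicity read by CellTiter-Fluor (30 min, 37 C) following 23.5 h exposure of GH3 cells bearing a TRE-luciferase sensor. Compounds were added alongside 1 nM (final) T3 to drive TR transactivation.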

Experiment [7] in a line: qHTS assay to identify small molecule antagonists of the thyroid receptor (TR) signaling pathway (AID 743065). Note: nearly all actives have a fitted effect of over 55% in size. Note: potency is the fitted concentration of half-maximal effect. An outline of the steps: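 GH3.TRE-Luc rat pituitary cells (two TREs driving luciferase) were dosed with compound, then stimulated with 1 nM T3 (final) for 23.5 h at 37 C. ONE-Glo luminescence was the read-out, with CellTiter-Fluor fluorescence as the cytotoxicity counter-screen.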

Experiment [8] has as its system thyroid hormone receptor (rat, GH3 cells). The experiment can be described thus: qHTS assay to identify small molecule agonists of the thyroid receptor (TR) signaling pathway (AID 743066; calls by dose curve).
In experiment [9] the target is Estrogen receptor (Homo sapiens) (UniProt P03372). The experiment in a line: qHTS assay to identify small molecule antagonists of the estrogen receptor alpha (ER-alpha) signaling pathway (AID 743069; active = well fitted curve in the direction sought with a large enough effect in the signal ratio in the repeat runs, not every such curve was filed as active; the % refers to the signal ratio). An outline of the steps: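 In this cell-based reporter format, GripTite HEK293 cells harbouring ER-alpha-UAS-bla were grown overnight with 2% charcoal-stripped FBS, dosed with DMSO-dissolved compounds, then challenged with 17beta-estradiol. After 18 hr at 37C, beta-lactamase activity was detected by FRET fluorescence.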

Experiment [10] is described as follows: qHTS assay to identify small molecule antagonists of the estrogen receptor alpha (ER-alpha) signaling pathway - cell viability counter screen (AID 743074; calls by dose curve; note: nearly all actives have a fitted effect of over 45% in size).
Experiment [11] concerns the target Estrogen receptor (Homo sapiens) (UniProt P03372). The experiment in a line: qHTS assay to identify small molecule agonists of the estrogen receptor alpha (ER-alpha) signaling pathway (AID 743075; calls by dose curve).
For experiment [12] the target is unchanged. The experiment can be described thus: qHTS assay to identify small molecule agonists of the estrogen receptor alpha (ER-alpha) signaling pathway using the BG1 cell line (AID 743079). Note: nearly all actives have a fitted effect of over 20% in size.
The nature of experiment [13]: qHTS assay to identify small molecule antagonists of the estrogen receptor alpha (ER-alpha) signaling pathway using the BG1 cell line (AID 743080; calls by dose curve;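 note: BG1 cells stimulated with 17beta-estradiol alongside compound; series mostly up to about 70 µM; nearly all actives have a fitted effect of over 25% in size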). An outline of the steps: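 Readout is ONE-Glo luminescence, taken 30 min at room temperature after reagent addition, preceded by a CellTiter-Fluor viability read; BG1-Luc-4E2 cells had received compound and 17beta-estradiol for 21.5 h at 37 C.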

A short description of experiment [14]: qHTS assay to identify small molecule antagonists of the estrogen receptor alpha (ER-alpha) signaling pathway using the BG1 cell line - cell viability counter screen (AID 743081).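 Note: compound given together with 17beta-estradiol as the ER stimulus; series mostly up to about 70 µM; nearly all actives have a fitted effect of over 45% in size.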
In a further experiment the target is Aromatase (Homo sapiens) (UniProt P11511). The experiment in a line: qHTS assay to identify aromatase inhibitors (AID 743083). Note: series mostly up to about 70 µM; nearly all actives have a fitted effect of over 55% in size.
Experiment [15] deals with Androgen receptor (Homo sapiens) (UniProt P10275). The experiment can be described thus: qHTS assay to identify small molecule agonists of the androgen receptor (AR) signaling pathway using the MDA cell line (AID 743040; note: nearly all actives have a fitted effect of over 20% in size). Put shortly: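 Testing was done with the MDA-kb2 AR-luc line, a human breast carcinoma stably transfected with MMTV-luciferase containing AR and GR response elements. Cells were exposed 16 h at 37C before ONE-Glo luminescence detection.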

Experiment [16] has the same target. The experiment can be described thus: qHTS assay to identify small molecule antagonists of the androgen receptor (AR) signaling pathway using the MDA cell line (AID 743042; note: nearly all actives have a fitted effect of over 55% in size). An outline of the steps:
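MDA-kb2 breast carcinoma cells carrying MMTV-luciferase (AR/GR responsive) were co-treated with compounds and the agonist R1881 for 16 h at 37C. Inhibition read as ONE-Glo luminescence; CellTiter-Fluor fluorescence measured in parallel for cytotoxicity.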

Experiment [17] can be described thus: qHTS assay for identifying genotoxic compounds that show differential cytotoxicity against isogenic chicken DT40 cell lines with known DNA damage response pathways - Rad54/Ku70 mutant cell line (AID 743015). Note: nearly all actives have a fitted effect of over 60% in size. Note: potency is the fitted concentration of half-maximal effect.

Sequence of Aromatase (Homo sapiens) (P11511 whole entry, looked up): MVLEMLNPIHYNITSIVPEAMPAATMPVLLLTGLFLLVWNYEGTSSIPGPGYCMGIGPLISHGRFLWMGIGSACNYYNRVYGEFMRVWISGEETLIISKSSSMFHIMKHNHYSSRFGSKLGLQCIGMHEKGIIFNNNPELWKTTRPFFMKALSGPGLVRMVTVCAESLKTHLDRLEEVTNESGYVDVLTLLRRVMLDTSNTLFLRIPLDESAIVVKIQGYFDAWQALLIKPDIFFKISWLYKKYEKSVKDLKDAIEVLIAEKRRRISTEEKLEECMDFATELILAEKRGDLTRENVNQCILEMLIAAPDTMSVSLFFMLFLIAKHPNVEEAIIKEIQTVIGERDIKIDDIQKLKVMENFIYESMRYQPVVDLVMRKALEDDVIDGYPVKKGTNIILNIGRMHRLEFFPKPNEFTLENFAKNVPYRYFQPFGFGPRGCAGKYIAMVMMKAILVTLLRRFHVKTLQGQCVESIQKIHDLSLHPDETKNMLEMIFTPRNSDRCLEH
Sequence of Estrogen receptor (Homo sapiens) (P03372 whole entry, looked up): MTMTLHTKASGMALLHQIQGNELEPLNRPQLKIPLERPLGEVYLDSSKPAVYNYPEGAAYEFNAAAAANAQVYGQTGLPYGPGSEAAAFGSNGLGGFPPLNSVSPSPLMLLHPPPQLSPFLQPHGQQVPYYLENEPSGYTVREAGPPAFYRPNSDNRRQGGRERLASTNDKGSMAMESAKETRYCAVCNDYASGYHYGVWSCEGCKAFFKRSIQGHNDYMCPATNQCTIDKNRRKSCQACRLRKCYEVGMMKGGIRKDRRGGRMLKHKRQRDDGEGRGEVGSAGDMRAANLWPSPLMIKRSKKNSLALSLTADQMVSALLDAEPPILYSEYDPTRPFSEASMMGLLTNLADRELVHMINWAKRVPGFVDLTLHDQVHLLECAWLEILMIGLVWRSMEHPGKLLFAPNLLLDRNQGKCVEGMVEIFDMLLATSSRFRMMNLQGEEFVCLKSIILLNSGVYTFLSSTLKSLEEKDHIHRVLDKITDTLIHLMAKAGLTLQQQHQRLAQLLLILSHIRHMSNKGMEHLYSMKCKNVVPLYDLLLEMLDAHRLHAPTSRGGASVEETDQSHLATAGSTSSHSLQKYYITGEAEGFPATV
Sequence of Androgen receptor (Homo sapiens) (P10275 whole entry, looked up): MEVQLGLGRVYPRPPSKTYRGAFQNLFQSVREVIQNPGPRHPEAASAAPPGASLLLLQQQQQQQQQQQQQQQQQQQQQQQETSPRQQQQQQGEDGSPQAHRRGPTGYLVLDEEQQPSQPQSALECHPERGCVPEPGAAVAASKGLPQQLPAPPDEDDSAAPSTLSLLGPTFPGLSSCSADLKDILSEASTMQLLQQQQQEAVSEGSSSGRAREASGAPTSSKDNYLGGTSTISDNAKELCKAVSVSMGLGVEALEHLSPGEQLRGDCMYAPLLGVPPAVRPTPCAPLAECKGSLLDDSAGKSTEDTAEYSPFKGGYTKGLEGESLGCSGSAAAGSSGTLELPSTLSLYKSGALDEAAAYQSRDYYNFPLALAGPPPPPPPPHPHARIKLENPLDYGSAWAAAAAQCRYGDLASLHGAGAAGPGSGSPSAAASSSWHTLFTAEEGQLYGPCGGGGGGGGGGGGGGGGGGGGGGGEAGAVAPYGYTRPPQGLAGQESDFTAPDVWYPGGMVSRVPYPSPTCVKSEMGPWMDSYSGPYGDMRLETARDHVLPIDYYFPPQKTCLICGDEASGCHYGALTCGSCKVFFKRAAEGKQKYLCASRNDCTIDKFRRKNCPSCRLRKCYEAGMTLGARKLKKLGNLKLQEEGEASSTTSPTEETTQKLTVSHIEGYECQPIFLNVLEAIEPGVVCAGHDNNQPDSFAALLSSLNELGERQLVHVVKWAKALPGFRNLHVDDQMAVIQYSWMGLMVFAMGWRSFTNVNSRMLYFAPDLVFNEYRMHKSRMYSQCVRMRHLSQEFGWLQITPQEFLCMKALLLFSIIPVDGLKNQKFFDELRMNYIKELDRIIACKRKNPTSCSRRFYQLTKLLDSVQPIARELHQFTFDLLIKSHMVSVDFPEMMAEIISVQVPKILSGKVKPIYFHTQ

On to `CCOC(=O)[C@H](CCc1ccccc1)N[C@@H](C)C(=O)N1Cc2cc(OC)c(OC)cc2C[C@H]1C(=O)O`, for which the outcome in experiment [1], in experiment [4], in experiment [8], in experiment [11] and in experiment [13] was inactive. Also, the Potency entry in [2], in experiment [3], in experiment [5], in experiment [6], in experiment [7] and in [9] was “inactive” in each case. Moreover, the Potency result (in [10]; in experiment [12]; in experiment [14]; with Aromatase (Homo sapiens)) was “inactive” each time.
As to `Cc1cc2nc(N)sc2cc1C`, the molecule was called inactive in experiment [1], in experiment [4], in experiment [16] and in experiment [8]. The Potency in [2] was 61.7 µM (active); in experiment [3], 55 µM (active). For the same molecule, the Potency result (in experiment [15]; in experiment [5]; in experiment [7]; in [10]; in experiment [14]; in the experiment with Aromatase (Homo sapiens)) was “inactive” throughout.
In the case of `CCCC1CCC(=O)O1` (stereo unspecified), the molecule was classed as inactive in experiment [1], in [4] and in [8]. Besides, the Potency entry in experiment [2], in experiment [3], in experiment [17], in experiment [5], in experiment [7] and in experiment [10] was “inactive” in each case. The Potency result (in experiment [14]; with Aromatase (Homo sapiens)) was “inactive” throughout.
With `Cc1ccc(C=O)s1`, the outcome in experiment [1], in [4] and in experiment [8] was inactive. In addition, the Potency result in [2], in experiment [3], in experiment [17], in [5], in experiment [7] and in experiment [10] was “inactive” in each case. The Potency result (in experiment [14]; in the experiment with Aromatase (Homo sapiens)) was “inactive” in each case.
Turning to `FC(F)(F)C(Cl)(Cl)Cl`, the molecule was called inactive in experiment [1], in experiment [4], in experiment [8], in experiment [11] and in [13]. The Potency result in experiment [2], in [3], in experiment [17], in experiment [6], in experiment [7] and in experiment [9] was “inactive” each time. Further, the Potency result (in experiment [10]; in experiment [12]; in experiment [14]; with Aromatase (Homo sapiens)) was “inactive” in each case.
On to `OCCN1CCN(CCO)CC1`, for which the molecule was classed as inactive in experiment [1], in experiment [4] and in [8]. In addition, the Potency entry in experiment [2], in [3], in experiment [17], in experiment [5], in experiment [7] and in experiment [10] was “inactive” in each case. Further, the Potency entry (in [14]; in the experiment with Aromatase (Homo sapiens)) was “inactive” in each case.
In the case of `C[C@]12C(=O)OC(=O)[C@H]1[C@H]1C=C[C@@H]2C1`, the outcome in experiment [1], in [4], in experiment [8], in experiment [11] and in experiment [13] was inactive. In addition, the Potency entry in experiment [2], in experiment [3], in experiment [5], in experiment [6], in [7] and in experiment [9] was “inactive” in each case. For the same molecule, the Potency entry (in experiment [10]; in experiment [14]; with Aromatase (Homo sapiens)) was “inactive” in each case.
In the case of `O=c1[nH]c(=O)n([C@H]2C[C@H](O)[C@@H](CO)O2)cc1C(F)(F)F`, the molecule was called inactive in experiment [1], in [4], in experiment [8], in experiment [11] and in experiment [13]. Besides, the Potency in [2] is 0.944 µM (active); in experiment [3], 0.133 µM (active); in experiment [17] it was 0.188 µM (active). For the same molecule, the Potency entry (in experiment [5]; in experiment [10]; in experiment [14]; with Aromatase (Homo sapiens)) was “inactive” each time.
With `O=C(O)c1ccccc1Nc1cc(Cl)ccc1C(=O)O`, the call in experiment [1], in [4], in [8], in experiment [11] and in experiment [13] was inactive. Besides, the Potency entry in experiment [2], in [3], in experiment [5], in experiment [6], in experiment [7] and in experiment [12] was “inactive” each time. Further, the Potency result (in [14]; with Aromatase (Homo sapiens)) was “inactive” in each case.
With `CC1=NN(c2cc(Cl)c(S(=O)(=O)O)cc2Cl)C(=O)C1N=Nc1ccc(S(=O)(=O)O)cc1` (stereo unspecified), the molecule was called inactive in experiment [1], in experiment [4] and in experiment [8]. The Potency result in experiment [2], in [3], in experiment [5], in experiment [6], in experiment [7] and in [10] was “inactive” throughout. The Potency entry (in experiment [14]; with Aromatase (Homo sapiens)) was “inactive” each time.
On to `CCCCOc1cc(C(=O)NCCN(CC)CC)c2ccccc2n1`, for which the call in experiment [1], in experiment [4] and in experiment [8] was inactive. The Potency was 11.4 µM (active) in [2], 5.07 µM (active) in experiment [3], 10.1 µM (active) in experiment [17] and 10.1 µM (active) in experiment [7]. The Potency result (in [5]; in [10]; in experiment [14]; with Aromatase (Homo sapiens)) was “inactive” each time.
